These results are taken from PubChem BioAssay.

Calls of active or inactive are those of the source. Unless noted, the rule behind the calls is not given here.

Test [1] in a line: compounds altering circadian rhythm period length – cell-based, LOPAC library, luminescence reporter (AID 2774).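 Note: values are relative to mean of DMSO wells on each plate.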 The settings on record: circadian reporter cells, at 7 µM, actives lie on both sides.
Test [2] deals with Hepatitis C virus NS3 helicase. Briefly: blockers of NS3h binding to ssDNA – biochemical, fluorescence polarization, LOPAC1280 library, primary screen (AID 687035; in the data active = inhibition above about 37%). The settings on record: Purified HCV NS3 helicase, Cy5-dT15 ssDNA binding fluorescence polarization; stronger effect = higher value; concentration not given here. In general terms: In fluorescence polarisation assays a small probe gives low polarisation when free and higher when bound to something large.

Test [3] can be described thus: compounds altering Cy5-DNA-NS3h complex signal – biochemical, LOPAC1280, artefact control for HCV NS3 helicase inhibitor project (AID 687037). As to conditions: Cy5-DNA-NS3h complex fluorescence interference counterscreen. Background: The purpose of a counterscreen is to sort out artefacts and off-target activity.
Test [4] deals with Aerobactin synthetase IucA (Klebsiella pneumoniae, hypervirulent). Briefly: biochemical IucA inhibition screen of LOPAC library by absorbance (AID 1346212).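 Note: 100% = no compound wells and 0% = no enzyme wells.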 The settings on record: IucA enzyme assay, absorbance (OD) readout; stronger effect = lower value;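 tested at 8 µM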.
A short description of test [5]: viability loss with induced miR-34 in A549 – imaging, A549 dox-inducible miR-34, nuclei and caspase counts, primary screen (AID 1347080;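 active = compounds whose cell count with miR-34 switched on is under 0.7 times the count with it off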). The settings on record: A549 miR-34 inducible, Hoechst nuclei count, 48 h.
Test [6] is described as follows: blockers of cellular phospholipid synthesis – cell-based, LOPAC library, screen 4, primary screen (AID 1347384). The settings on record: animal cells, phospholipid biosynthesis inhibition screen; at 10 µM.
Test [7] can be described thus: galactose survival enhancers in mitochondrial complex I cybrids – cell-based, galactose medium, ATP luminescence, primary screen (AID 1645843;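 active = z-score of at least 1.8 in each of two replicates, scored against plate mean and spread of sample wells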;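 note: positive z means more ATP and so rescue of galactose-driven cybrid death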). As to conditions: complex I mutant cybrid cells, 72 h, stronger effect = higher value.
The nature of test [8]: compounds altering viability of human ES cells (AID 493140).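 Note: cells exposed to compounds for four days before counting.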 As to conditions: human embryonic stem cell survival screen; stronger effect = higher value.
The mark [9] stands for this setting: measured here: relative caspase fold change +Dox/-Dox.
The mark [10] stands for this setting: measured here: total cells with miR-34 induction, stronger effect = lower value.
[11] abbreviates: measured here: total cells without miR-34 induction.

Take `O=[N+]([O-])c1ccc2nc(N3CCNCC3)ccc2c1`: in test [1], the period change is -0.09 h (inactive). For the same molecule, the inhibition – broadly, the relative decrease from the control value, in per cent – in test [2] was -1% (inactive). Also, in test [3], the fluorescence ratio (interference) was 1 (inactive). Further, the remaining activity (usually the signal under treatment as a percentage of the control signal) in test [4] was 117% (inactive). Further, the fold change in test [5] (stronger effect = lower value) was 1.07 (inactive); in test [5] (setting [9]), 1.56. For the same molecule, the results for the cell count in test [5] (setting [10]) and in test [5] (setting [11]) were 8660 and 8090, respectively. Besides, in test [6], the call was inactive. The z-score in test [7] is -1.12 (inactive).

With `CN(N=O)c1ccc(O)c(O)c1`, in test [1], the period change was -0.025 h (inactive). Besides, in test [2], the inhibition is 27% (inactive). Besides, in test [3], the fluorescence ratio (interference) is 0.9 (inactive). Further, the remaining activity in test [4] was 85.2% (inactive). For the same molecule, the results for the fold change in test [5] (stronger effect = lower value) and in test [5] (setting [9]) were 1.13 (inactive) and 0.905, respectively. Also, the cell count came out at 9750 in test [5] (setting [10]) and 8640 in test [5] (setting [11]). Besides, the call in test [6] was inactive. For the same molecule, in test [7], the z-score was 0.2 (inactive).

Consider `Nc1ccc(CCN2CCN(c3cccc(C(F)(F)F)c3)CC2)cc1`, for which, in test [1], the period change was 0.14 h (inactive). In test [2], the inhibition was -3% (inactive). For the same molecule, the fluorescence ratio (interference) in test [3] was 0.9 (inactive). For the same molecule, in test [4], the remaining activity was 102% (inactive). For the same molecule, the fold change in test [5] (stronger effect = lower value) was 0.992 (inactive); in test [5] (setting [9]) it was 0.858. The cell count in test [5] (setting [10]) was found to be 8520; in test [5] (setting [11]) it was 8580. Besides, the result in test [6] was inactive. The z-score in test [7] is -0.665 (inactive).

Regarding `CCCN1CCc2cccc3c2[C@H]1Cc1ccc(O)c(O)c1-3`, in test [1], the period change is 0.32 h (inactive). The inhibition in test [2] is -3% (inactive). In test [3], the fluorescence ratio (interference) is 1 (inactive). Moreover, the remaining activity in test [4] was 109% (inactive). In addition, the fold change is 1.06 (inactive) in test [5] (stronger effect = lower value) and 0.965 in test [5] (setting [9]). In addition, the values for the cell count in test [5] (setting [10]) and in test [5] (setting [11]) were 7250 and 6850, respectively. The result in test [6] was inactive. For the same molecule, the z-score in test [7] was -1.03 (inactive).

For `C[N+](C)(C)CC#CCOC(=O)Nc1cccc(Cl)c1`, in test [1], the period change was 0.045 h (inactive). The inhibition in test [2] was -2% (inactive). The fluorescence ratio (interference) in test [3] is 1 (inactive). Besides, the remaining activity in test [4] was 123% (inactive). Moreover, the fold change in test [5] (stronger effect = lower value) was 0.993 (inactive); in test [5] (setting [9]) it was 1.89. Besides, the cell count was 10400 in test [5] (setting [10]) and 10500 in test [5] (setting [11]). Moreover, in test [6], the outcome was inactive. In test [7], the z-score was -0.395 (inactive).

As to `O=C(O)[C@@H]1CCN1`, the period change in test [1] was 0.09 h (inactive). For the same molecule, the inhibition in test [2] was -5% (inactive). In addition, the fluorescence ratio (interference) in test [3] was 0.9 (inactive). The remaining activity in test [4] is 122% (inactive). Also, the fold change was 1.03 (inactive) in test [5] (stronger effect = lower value) and 1.27 in test [5] (setting [9]). Further, the cell count in test [5] (setting [10]) amounted to 10700; in test [5] (setting [11]), 10400. Also, the molecule was classed as inactive in test [6]. Besides, in test [7], the z-score was 0.2 (inactive).

Consider `Cn1cnc(CCN)c1`, for which, in test [1], the period change is -0.12 h (inactive). Also, the inhibition in test [2] is -3% (inactive). In addition, in test [3], the fluorescence ratio (interference) is 1 (inactive). Moreover, the remaining activity in test [4] was 125% (inactive). Besides, the fold change in test [5] (stronger effect = lower value) was 1.08 (inactive); in test [5] (setting [9]), 1.18. Besides, the cell count is 11400 in test [5] (setting [10]) and 10500 in test [5] (setting [11]). Besides, the molecule was called inactive in test [6]. In test [7], the z-score was 0.51 (inactive).

On to `C[C@]12CCC3C(CC[C@H]4C[C@H](O)CC[C@]34C)C1CC[C@@H]2C(=O)CO` (stereo partly specified), for which, in test [1], the period change was 0.065 h (inactive). Also, the inhibition in test [2] is -2% (inactive). Also, in test [3], the fluorescence ratio (interference) was 1 (inactive). In test [4], the remaining activity was 121% (inactive). Further, the fold change in test [5] (stronger effect = lower value) was 1.06 (inactive); in test [5] (setting [9]), 0.876. Also, the cell count in test [5] (setting [10]) came out at 10400; in test [5] (setting [11]) it was 9790. Besides, the call in test [6] was inactive. Also, the z-score in test [7] was -0.26 (inactive).

Consider `CCCN(CCC)[C@@H]1CCc2ccc(O)cc2C1`, for which the period change in test [1] is 0.12 h (inactive). Further, the inhibition in test [2] is 0% (inactive). The fluorescence ratio (interference) in test [3] was 1.1 (inactive). Moreover, in test [4], the remaining activity was 125% (inactive). The fold change in test [5] (stronger effect = lower value) is 0.992 (inactive); in test [5] (setting [9]), 1.38. The values for the cell count in test [5] (setting [10]) and in test [5] (setting [11]) were 9820 and 9900, respectively. Moreover, the result in test [6] was inactive. Also, the z-score in test [7] is -0.195 (inactive).

In the case of `Clc1cnc(Oc2ccc(Oc3ncc(Cl)cc3Cl)cc2)c(Cl)c1`, the period change in test [1] is 0 h (inactive). In addition, the inhibition in test [2] is -3% (inactive). In addition, the fluorescence ratio (interference) in test [3] is 1 (inactive). Further, in test [4], the remaining activity is 94.8% (inactive). Also, the fold change was 0.984 (inactive) in test [5] (stronger effect = lower value) and 1.88 in test [5] (setting [9]). In addition, the values for the cell count in test [5] (setting [10]) and in test [5] (setting [11]) were 9890 and 10000, respectively. Further, the result in test [6] was inactive. Also, the z-score in test [7] was 1.21 (inactive).

With `CN(C(=O)Cc1ccc(Cl)c(Cl)c1)C(CN1CCCC1)c1cccc(OCC(=O)O)c1` (stereo unspecified), the period change in test [1] was -0.06 h (inactive). In addition, the inhibition in test [2] was -4% (inactive). Further, in test [3], the fluorescence ratio (interference) is 1 (inactive). Further, the remaining activity in test [4] is 103% (inactive). The fold change was 1.05 (inactive) in test [5] (stronger effect = lower value) and 1.11 in test [5] (setting [9]). The cell count in test [5] (setting [10]) came out at 10700; in test [5] (setting [11]), 10200. In addition, the outcome in test [6] was inactive. For the same molecule, the z-score in test [7] is 0.31 (inactive).

`CNCCc1c[nH]c2ccc(O)cc12`: in test [1], the period change is 0.02 h (inactive). Besides, the inhibition in test [2] is -6% (inactive). The fluorescence ratio (interference) in test [3] is 0.9 (inactive). Further, in test [4], the remaining activity is 121% (inactive). For the same molecule, the fold change was 1.03 (inactive) in test [5] (stronger effect = lower value) and 1.46 in test [5] (setting [9]). In addition, the values for the cell count in test [5] (setting [10]) and in test [5] (setting [11]) were 10900 and 10600, respectively. For the same molecule, the call in test [6] was inactive. Moreover, the z-score in test [7] was 0.2 (inactive).

As for `CC(C)Oc1cccnc1N(C)C1CCN(Cc2ccccc2)CC1`, the period change in test [1] is 0.225 h (inactive). In addition, in test [2], the inhibition was -3% (inactive). The fluorescence ratio (interference) in test [3] was 1 (inactive). Also, the remaining activity in test [4] is 99.8% (inactive). Also, the figures for the fold change in test [5] (stronger effect = lower value) and in test [5] (setting [9]) were 0.905 (inactive) and 1.08, respectively. In addition, the cell count was determined as 8620 in test [5] (setting [10]) and 9520 in test [5] (setting [11]). Also, the call in test [6] was inactive. Further, in test [7], the z-score was -0.4 (inactive).

As for `NCC(CP(=O)(O)O)c1ccc(Cl)cc1` (stereo unspecified), the period change in test [1] was 0.02 h (inactive). Moreover, the inhibition in test [2] was -1% (inactive). The fluorescence ratio (interference) in test [3] was 1 (inactive). Also, the remaining activity in test [4] was 107% (inactive). Moreover, the fold change in test [5] (stronger effect = lower value) is 1 (inactive); in test [5] (setting [9]) it was 1.21. Moreover, the cell count in test [5] (setting [10]) worked out at 9470; in test [5] (setting [11]), 9430. The molecule was classed as inactive in test [6]. The z-score in test [7] is 0.615 (inactive).

Consider `CC1Cc2cc3c(cc2C(c2ccc(N)cc2)=NN1)OCO3` (stereo unspecified), for which, in test [1], the period change is 0.09 h (inactive). Further, in test [4], the remaining activity was 102% (inactive).

For `C[Se]C[C@H](N)C(=O)O`, the period change in test [1] was -0.13 h (inactive). Besides, the inhibition in test [2] was -5% (inactive). The fluorescence ratio (interference) in test [3] is 1 (inactive). Also, the remaining activity in test [4] is 106% (inactive).

As for `N#CC(C#N)=Cc1cc(O)c(O)c(O)c1`, the period change in test [1] is -0.035 h (inactive). In test [8], the survival is 61.5 (inactive). The remaining activity in test [4] is 109% (inactive).

Turning to `O=C(OC1CCN(CCCl)CC1)C(c1ccccc1)c1ccccc1`, the period change in test [1] was -0.15 h (inactive). Moreover, the remaining activity in test [4] is 106% (inactive).

In the case of `CCCN(CCC)[C@@H]1CCc2c(F)ccc(O)c2C1`, in test [1], the period change is -0.015 h (inactive). In test [4], the remaining activity is 110% (inactive).

In the case of `CC(=O)[C@H]1CC[C@H]2[C@@H]3CC[C@H]4C[C@](C)(O)CC[C@]4(C)[C@H]3CC[C@]12C`, in test [2], the inhibition is -2% (inactive). Further, in test [3], the fluorescence ratio (interference) was 1 (inactive). The remaining activity in test [4] is 116% (inactive). The values for the fold change in test [5] (stronger effect = lower value) and in test [5] (setting [9]) were 0.971 (inactive) and 1.33, respectively. For the same molecule, the cell count in test [5] (setting [10]) is 10300; in test [5] (setting [11]) it was 10600. Moreover, in test [6], the molecule was called inactive. In test [7], the z-score is -0.05 (inactive).

With `O=C(O)c1cc[c]([Hg][Cl])cc1`, the period change in test [1] was 0.155 h (inactive). Also, the inhibition in test [2] is -5% (inactive). For the same molecule, in test [3], the fluorescence ratio (interference) is 1 (inactive). In addition, the remaining activity in test [4] is -1.2% (active).
